# CatB mixtures: human cathepsin B inhibition by mixtures; Purified cathepsin B, AMC dipeptide fluorescence, compound mixtures; inhibition, %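 (ten-compound pools at 5 µM per compound and 50 µM total)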; 62,000 compounds, 0.06% hits; AID 488; in the data active = inhibition above about 22%, passing the limit was not always enough; inconclusive = no clear call, values can overlap the other calls
# CatS block: blocks human cathepsin S protease activity; P25774; recombinant cathepsin S, AMC dipeptide fluorescence, pooled mixtures; inhibition, %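 (tested at 5 µM per compound within 10-compound mixtures)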; 62,000 compounds, 0.06% hits; AID 501; in the data active = inhibition above about 32%, passing the limit was not always enough; inconclusive = no clear call, values can overlap the other calls
# SK-BR-3 tox 24h: SK-BR-3 proliferation inhibitors; SK-BR-3 viability, CellTiter-Glo ATP luminescence, 24 h; hits give low values; viability, % at 10 µM; 41,000 compounds, 0.47% hits;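 active = viability at or below the median of all test compounds minus 3 SD, in both replicates if run twice, cut at about 45% in these data; inconclusive = duplicate replicates that disagree with each other; inactive = viability above that cutoff in every replicate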
# CatB block: inhibitors of human cathepsin B. inhibition, %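 (tested at 10 µM)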. purified cathepsin B, fluorogenic substrate, fluorescence. AID 453. 63,000 compounds, 0.1% hits; in the data active = inhibition above about 21%
# HER2 expr 66K: inhibitors of human Her2 kinase expression. P04626. SKBR-3 HER2 protein level, AlphaScreen, 18-24 h; hits give low values. HER2 level % of control, % at 10 µM. 65,000 compounds, 0.69% hits. AID 645;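 active = HER2 level under 5% of the carrier-only control; inconclusive = no clear call, values can overlap the other calls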;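 note: lower value means stronger loss of Her2 protein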
# Target sequence (P04626 whole entry, looked up): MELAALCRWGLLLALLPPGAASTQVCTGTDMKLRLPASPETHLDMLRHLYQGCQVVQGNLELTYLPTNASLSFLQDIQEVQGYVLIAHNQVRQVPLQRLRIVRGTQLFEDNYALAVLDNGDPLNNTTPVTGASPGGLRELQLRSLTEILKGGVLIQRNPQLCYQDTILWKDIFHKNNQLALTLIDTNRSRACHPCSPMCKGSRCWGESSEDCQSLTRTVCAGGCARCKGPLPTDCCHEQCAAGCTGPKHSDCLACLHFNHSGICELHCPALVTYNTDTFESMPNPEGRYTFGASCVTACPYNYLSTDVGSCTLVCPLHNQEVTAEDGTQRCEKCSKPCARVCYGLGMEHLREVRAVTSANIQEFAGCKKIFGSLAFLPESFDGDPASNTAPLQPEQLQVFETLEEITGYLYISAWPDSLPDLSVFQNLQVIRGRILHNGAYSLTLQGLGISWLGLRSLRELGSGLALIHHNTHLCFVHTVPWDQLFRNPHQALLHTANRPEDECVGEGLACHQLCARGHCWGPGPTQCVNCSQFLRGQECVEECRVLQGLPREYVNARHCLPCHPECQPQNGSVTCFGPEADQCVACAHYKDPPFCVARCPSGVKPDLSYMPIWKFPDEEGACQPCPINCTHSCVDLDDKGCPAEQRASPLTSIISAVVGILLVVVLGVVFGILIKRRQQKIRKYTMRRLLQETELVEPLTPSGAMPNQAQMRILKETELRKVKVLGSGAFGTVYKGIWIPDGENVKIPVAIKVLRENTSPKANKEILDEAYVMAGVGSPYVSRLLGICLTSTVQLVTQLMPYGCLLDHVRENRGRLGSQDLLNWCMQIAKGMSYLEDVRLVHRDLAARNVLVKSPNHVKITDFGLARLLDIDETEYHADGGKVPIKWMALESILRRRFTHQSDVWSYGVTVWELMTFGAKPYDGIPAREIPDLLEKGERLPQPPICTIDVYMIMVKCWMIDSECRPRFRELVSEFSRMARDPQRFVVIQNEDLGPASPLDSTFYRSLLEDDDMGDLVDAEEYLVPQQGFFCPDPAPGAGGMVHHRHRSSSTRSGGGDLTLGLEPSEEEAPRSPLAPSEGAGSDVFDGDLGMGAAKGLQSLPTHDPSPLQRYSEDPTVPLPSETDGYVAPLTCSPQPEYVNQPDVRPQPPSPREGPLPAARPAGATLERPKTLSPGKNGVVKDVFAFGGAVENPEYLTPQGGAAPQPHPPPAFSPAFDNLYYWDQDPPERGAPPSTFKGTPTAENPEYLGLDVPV
# CatL block: blocks human cathepsin L protease activity | inhibition, %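 (tested at 10 µM)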 | AID 460 | purified cathepsin L, fluorogenic substrate, fluorescence | 58,000 compounds, 0.17% hits; in the data active = inhibition above about 45%
# A number is an active result; - = inactive; ? = inconclusive; . = not tested or not shown. Most compounds without a hit are left out; they make up all but 1.1% or so of the library.
SMILES,CatB mixtures,CatS block,SK-BR-3 tox 24h,CatB block,HER2 expr 66K,CatL block
COc1ccc(N2CCN(C(=O)c3ccc(S(=O)(=O)N4CCOCC4)cc3)CC2)cc1,-,-,-,-,-,-
CCOC(=O)C1=C(N)OC2=C(C(=O)CCC2)C1c1ccc(C)s1 (stereo not drawn),-,-,.,-,-,-
CC(C)C[C@H](N)c1nnc(S(=O)(=O)Cc2cccc(F)c2)o1,-,-,-,-,-,46.4
CCCCn1c(SCc2c(C)noc2C)nc2cc(S(N)(=O)=O)ccc21,-,-,.,-,-20.6,-
CCC(=O)Nc1nonc1-c1nc2ccccc2n1CC(C)C,-,-,-,-,-,-
O=C(CSc1nc2ccccc2[nH]1)NCCCn1ccnc1,-,-,-,-,.,-
Nc1nonc1-c1nc2ccccc2n1CC(=O)NC1CCCC1,-,-,.,-,-,-
CN1CCc2c(n(CC(O)CN3C(=O)c4ccccc4S3(=O)=O)c3ccccc23)C1=O (stereo not drawn),.,.,-,-,-,-
COC(=O)c1sccc1NC(=O)c1ccc(Cl)s1,-,-,-,-,4.0,-
Nc1nnc(CCN2C(=O)CSC2=O)s1,-,-,39.9,-,-,-
Cn1nnnc1SCC(=O)Nc1c(Cl)cccc1Cl,-,-,.,-,-20.5,-
O=C(CC(C(=O)N1CCc2ccccc21)n1ccnc1)N1CCc2ccccc2C1 (stereo not drawn),-,-,.,-,-,-
CCC(=O)Oc1oc(-c2ccccc2)nc1C=Nc1ccccc1OC,.,.,-,25.9,-,-
CCc1nc(SCc2cc(Cl)ccc2OC)n[nH]1,-,-,-,-,-,-
CC(C)NCC(O)Cn1c2c(c3ccccc31)CCc1c-2cnn1-c1ccccc1 (stereo not drawn),-,-,2.2,-,-15.7,-
COc1cc2[nH]c(=O)n(CCCCCC(=O)N3CCN(c4ccccc4)CC3)c(=O)c2cc1OC,-,?,-,-,-,-
CCOC(=O)N1CCC(NC(=O)C2CCCCN2S(=O)(=O)c2ccc(F)cc2)CC1 (stereo not drawn),-,-,.,-,-,104.2
Nc1nonc1-c1nc2ccccc2n1Cc1ccccc1,42.8,-,-,-,-,-
COc1ccc2c(=O)c3c(=O)n(Cc4ccco4)c(-c4ccc(C)cc4)nc3oc2c1,-,-,-,-,4.8,-
CCOC(=O)c1ccccc1NC(=O)Cn1c(-c2nonc2N)nc2ccccc21,-,-,-,58.6,-,-
CCOC(=O)C(C(C)=O)c1c(Br)c(O)c(O)c2c(C(=O)c3ccc(C)cc3)coc12 (stereo not drawn),-,-,?,-,-20.7,-
COc1cc2[nH]c(=O)n(CCC(=O)N3CCN(c4cccc(C)c4C)CC3)c(=O)c2cc1OC,-,-,4.9,-,-22.9,-
COCCOC(=O)C1=C(C)NC(=O)N(C(C)=O)C1c1ccc(Cl)cc1 (stereo not drawn),-,-,-,-,-,-
COc1ccc(NC(=O)C(F)(OC)C(F)(F)F)c(OC)c1 (stereo not drawn),-,-,41.4,-,-,-
CC1CCCN(C(=O)Cn2c(-c3nonc3N)nc3ccccc32)C1 (stereo not drawn),-,-,-,-,-23.7,-
SMILES,CatB mixtures,CatS block,SK-BR-3 tox 24h,CatB block,HER2 expr 66K,CatL block
CC(C)[C@H](NC(=O)OC(C)(C)C)c1nnc(S(=O)(=O)Cc2c(F)cccc2Cl)o1,-,-,-,-,-12.5,-
COC(=O)c1sccc1NC(=O)c1csc(C)c1,-,-,-,-,0.2,-
CCN(Cc1cc2ccccc2[nH]c1=O)C(=O)C(C)C,-,-,-,-,-,-
Cc1ccc(S(=O)(=O)N2CCCC2C(=O)NC2CCCCC2)cc1 (stereo not drawn),-,-,.,-,-,-
Cc1ccc(C)c2[nH]c(=O)c(CN(CCCN(C)C)C(=O)NCc3ccccc3)cc12,-,-,43.9,-,-,-
CCOC(=O)/C=C/S(=O)(=O)c1ccc(NC(C)=O)cc1,-,-,3.0,-,-22.4,-
O=C(c1ccco1)N1CCN(C(c2cccs2)c2nnnn2C2CCCCC2)CC1 (stereo not drawn),-,-,.,-,-,-
Cc1[nH]c(=O)[nH]c(=O)c1CSc1nnc([C@@H](NC(=O)OC(C)(C)C)C(C)C)o1,-,-,-,-,-,-
COc1ccc(N(CC(=O)Nc2cccc(C)c2C)S(=O)(=O)c2c(C)n[nH]c2C)cc1,-,-,-,61.5,-,-

# Screening data (PubChem)
